Data from ChEMBL document CHEMBL3988442, “University of Dundee, Small-Polar-MMV Screening Library” (2021).
For some assays here: Results with a measured potency or affinity are listed apart.

Columns and labels:
Design in all cases: scale not given: direction of the effect not stated beside the values
[1] = target: Protein translocase subunit SecA (Escherichia coli (strain K12)) (UniProt P10408); test: Assay to Identify E. coli SecA ATPase Inhibitors; format: functional; settings: 30 µM
[2] = target: T1, Ubiquitin-activating enzyme e1, putative (Leishmania donovani (strain BPK282A1)) (UniProt E9BSI1); test: Leishmania donovani Ubiquitin Activating Enzyme (LdE1); format: functional; settings: 30 µM
T1 sequence (whole entry): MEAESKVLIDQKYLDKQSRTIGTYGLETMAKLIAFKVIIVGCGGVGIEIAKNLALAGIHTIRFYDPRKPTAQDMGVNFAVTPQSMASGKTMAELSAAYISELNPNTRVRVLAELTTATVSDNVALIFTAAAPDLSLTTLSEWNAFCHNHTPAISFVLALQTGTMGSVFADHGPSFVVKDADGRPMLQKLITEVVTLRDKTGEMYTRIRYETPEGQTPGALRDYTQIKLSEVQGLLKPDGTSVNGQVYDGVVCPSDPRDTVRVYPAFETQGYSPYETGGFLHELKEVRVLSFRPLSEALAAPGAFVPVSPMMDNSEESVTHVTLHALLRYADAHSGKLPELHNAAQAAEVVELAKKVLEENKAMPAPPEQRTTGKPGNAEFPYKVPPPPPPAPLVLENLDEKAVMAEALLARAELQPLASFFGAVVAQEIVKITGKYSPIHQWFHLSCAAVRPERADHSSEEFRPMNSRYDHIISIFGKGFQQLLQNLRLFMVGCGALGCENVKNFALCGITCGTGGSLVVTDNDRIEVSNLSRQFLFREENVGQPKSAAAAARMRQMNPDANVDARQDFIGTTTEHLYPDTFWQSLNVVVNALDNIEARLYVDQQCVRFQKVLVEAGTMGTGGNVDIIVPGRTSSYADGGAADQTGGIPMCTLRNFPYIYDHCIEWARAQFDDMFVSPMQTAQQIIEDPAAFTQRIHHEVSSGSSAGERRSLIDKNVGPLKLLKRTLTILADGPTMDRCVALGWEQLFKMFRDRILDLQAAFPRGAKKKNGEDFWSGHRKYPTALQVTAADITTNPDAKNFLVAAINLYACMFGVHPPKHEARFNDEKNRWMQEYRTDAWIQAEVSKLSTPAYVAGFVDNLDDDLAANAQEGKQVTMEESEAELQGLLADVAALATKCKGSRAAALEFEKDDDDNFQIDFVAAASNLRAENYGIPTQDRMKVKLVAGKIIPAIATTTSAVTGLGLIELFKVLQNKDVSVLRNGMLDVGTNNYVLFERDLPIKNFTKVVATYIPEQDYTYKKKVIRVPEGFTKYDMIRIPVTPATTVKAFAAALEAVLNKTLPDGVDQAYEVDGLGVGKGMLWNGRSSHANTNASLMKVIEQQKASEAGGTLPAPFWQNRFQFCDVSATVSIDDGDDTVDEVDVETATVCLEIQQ

[3] = target: AMP-activated protein kinase, AMPK (Homo sapiens) (UniProt P54646+O43741+P54619+Q9UGJ0+Q9Y478+Q13131+Q9UGI9); test: AMP-dependent Kinase enzyme assay. An in vitro enzyme assay that detects ADP turnover that is directly proportional to AMPK activity. This uses naive AMPK that is activated during the assay with MK-8722; format: functional; settings: 30 µM
[4] = target: Sialic acid-binding Ig-like lectin 9 (Homo sapiens) (UniProt Q9Y336); test: Hs-Siglec9 ALPHAscreen SOP 20170721; settings: 10 µM
Chain of Sialic acid-binding Ig-like lectin 9 (Homo sapiens) (Q9Y336 whole entry): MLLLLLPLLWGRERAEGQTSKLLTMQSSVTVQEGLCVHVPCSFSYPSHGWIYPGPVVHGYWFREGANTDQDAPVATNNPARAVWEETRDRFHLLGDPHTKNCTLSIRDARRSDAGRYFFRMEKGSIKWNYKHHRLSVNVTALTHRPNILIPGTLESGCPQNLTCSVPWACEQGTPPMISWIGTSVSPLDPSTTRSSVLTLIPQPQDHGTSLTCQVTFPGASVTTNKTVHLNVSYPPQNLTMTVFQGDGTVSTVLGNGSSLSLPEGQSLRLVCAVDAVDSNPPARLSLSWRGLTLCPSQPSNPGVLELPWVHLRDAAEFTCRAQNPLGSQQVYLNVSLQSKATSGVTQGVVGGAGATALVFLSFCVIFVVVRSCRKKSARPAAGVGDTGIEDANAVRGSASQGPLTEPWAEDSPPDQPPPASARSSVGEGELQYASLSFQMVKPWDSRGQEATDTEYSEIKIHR

Trypanosoma cruzi = test: Trypanosoma cruzi phosphomannomutase and mannose-1-phosphate guanylyltransferase assay; format: functional; settings: 10 µM
[5] = target: T2, Arginase-2, mitochondrial (Homo sapiens) (UniProt P78540); test: in vitro enzyme assay to detect the production of urea directly proportional to the activity of Arginase II; format: functional; settings: 33.3 µM; also: in the data most compounds retested in dose-response had high values
T2 sequence (whole entry): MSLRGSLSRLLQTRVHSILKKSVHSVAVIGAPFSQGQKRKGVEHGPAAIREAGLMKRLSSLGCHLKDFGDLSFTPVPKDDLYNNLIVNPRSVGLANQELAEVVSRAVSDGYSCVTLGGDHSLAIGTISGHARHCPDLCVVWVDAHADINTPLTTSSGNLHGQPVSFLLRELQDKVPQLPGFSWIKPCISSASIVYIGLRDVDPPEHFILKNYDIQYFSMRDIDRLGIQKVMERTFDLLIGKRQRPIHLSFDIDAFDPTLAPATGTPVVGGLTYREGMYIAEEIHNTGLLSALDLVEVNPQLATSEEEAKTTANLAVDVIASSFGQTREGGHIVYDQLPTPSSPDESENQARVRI

[6] = target: T3, Proteasome subunit beta (Trypanosoma cruzi) (UniProt O96673); test: Trypanosoma cruzi proteasome chymotrypsin-like activity (TcProtChymo) assay.; also: in the data most compounds retested in dose-response had high values; format: functional; settings: 9.37 µM
T3 sequence (whole entry): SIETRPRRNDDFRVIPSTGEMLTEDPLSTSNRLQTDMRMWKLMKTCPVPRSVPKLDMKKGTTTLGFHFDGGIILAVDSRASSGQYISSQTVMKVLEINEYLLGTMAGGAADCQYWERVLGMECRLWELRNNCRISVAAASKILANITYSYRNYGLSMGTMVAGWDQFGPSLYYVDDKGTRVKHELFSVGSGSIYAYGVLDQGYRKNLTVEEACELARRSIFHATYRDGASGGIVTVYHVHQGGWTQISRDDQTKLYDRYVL

Homo sapiens = species on record: Homo sapiens; test: To identify inhibition of the IFN signalling (Jak-Stat) pathway via expression of an eGFP reporter gene under the control of an IFN-stimulated response element (ISRE) containing MxA promoter.; format: functional; settings: 30 µM
[7] = target: T4, Tyrosyl-tRNA synthetase, putative (Trypanosoma cruzi (strain CL Brener)) (UniProt Q4DSP6); test: Trypanosoma cruzi tyrosyl tRNA synthetase (TcYRS) _High Tyrosine SOP; format: functional; settings: 30 µM; also: in the data most compounds retested in dose-response had high values
T4 sequence (whole entry): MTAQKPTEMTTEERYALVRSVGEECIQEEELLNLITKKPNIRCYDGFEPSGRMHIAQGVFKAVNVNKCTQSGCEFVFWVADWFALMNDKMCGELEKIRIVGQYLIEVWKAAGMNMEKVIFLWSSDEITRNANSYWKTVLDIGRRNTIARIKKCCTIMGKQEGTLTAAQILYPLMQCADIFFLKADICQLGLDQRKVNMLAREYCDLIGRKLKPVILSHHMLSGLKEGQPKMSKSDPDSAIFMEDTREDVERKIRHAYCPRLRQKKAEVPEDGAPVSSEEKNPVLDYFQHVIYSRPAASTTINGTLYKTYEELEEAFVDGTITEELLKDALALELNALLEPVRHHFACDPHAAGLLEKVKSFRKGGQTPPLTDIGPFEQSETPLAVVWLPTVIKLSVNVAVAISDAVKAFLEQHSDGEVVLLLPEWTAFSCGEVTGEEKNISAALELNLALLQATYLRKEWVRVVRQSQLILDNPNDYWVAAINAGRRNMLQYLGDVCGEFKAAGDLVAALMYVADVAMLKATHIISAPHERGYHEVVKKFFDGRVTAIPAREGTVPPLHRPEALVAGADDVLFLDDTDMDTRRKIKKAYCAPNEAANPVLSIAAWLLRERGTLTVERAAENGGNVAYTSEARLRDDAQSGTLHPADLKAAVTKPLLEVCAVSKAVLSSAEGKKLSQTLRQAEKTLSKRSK

[8] = target: T4, Tyrosyl-tRNA synthetase, putative (Trypanosoma cruzi (strain CL Brener)); test: Trypanosoma cruzi tyrosyl tRNA synthetase (TcYRS) SOP; format: functional; settings: 30 µM
[9] = target: Chromo domain-containing protein 1 (Saccharomyces cerevisiae (strain ATCC 204508 / S288c) (Baker's yeast)) (UniProt P32657); test: ScCHD-1 Enzyme Inhibition Assay; format: functional; settings: 30 µM; also: in the data most compounds retested in dose-response had high values
Chain of Chromo domain-containing protein 1 (Saccharomyces cerevisiae (strain ATCC 204508 / S288c) (Baker's yeast)) (P32657 whole entry, the tested form may be a part): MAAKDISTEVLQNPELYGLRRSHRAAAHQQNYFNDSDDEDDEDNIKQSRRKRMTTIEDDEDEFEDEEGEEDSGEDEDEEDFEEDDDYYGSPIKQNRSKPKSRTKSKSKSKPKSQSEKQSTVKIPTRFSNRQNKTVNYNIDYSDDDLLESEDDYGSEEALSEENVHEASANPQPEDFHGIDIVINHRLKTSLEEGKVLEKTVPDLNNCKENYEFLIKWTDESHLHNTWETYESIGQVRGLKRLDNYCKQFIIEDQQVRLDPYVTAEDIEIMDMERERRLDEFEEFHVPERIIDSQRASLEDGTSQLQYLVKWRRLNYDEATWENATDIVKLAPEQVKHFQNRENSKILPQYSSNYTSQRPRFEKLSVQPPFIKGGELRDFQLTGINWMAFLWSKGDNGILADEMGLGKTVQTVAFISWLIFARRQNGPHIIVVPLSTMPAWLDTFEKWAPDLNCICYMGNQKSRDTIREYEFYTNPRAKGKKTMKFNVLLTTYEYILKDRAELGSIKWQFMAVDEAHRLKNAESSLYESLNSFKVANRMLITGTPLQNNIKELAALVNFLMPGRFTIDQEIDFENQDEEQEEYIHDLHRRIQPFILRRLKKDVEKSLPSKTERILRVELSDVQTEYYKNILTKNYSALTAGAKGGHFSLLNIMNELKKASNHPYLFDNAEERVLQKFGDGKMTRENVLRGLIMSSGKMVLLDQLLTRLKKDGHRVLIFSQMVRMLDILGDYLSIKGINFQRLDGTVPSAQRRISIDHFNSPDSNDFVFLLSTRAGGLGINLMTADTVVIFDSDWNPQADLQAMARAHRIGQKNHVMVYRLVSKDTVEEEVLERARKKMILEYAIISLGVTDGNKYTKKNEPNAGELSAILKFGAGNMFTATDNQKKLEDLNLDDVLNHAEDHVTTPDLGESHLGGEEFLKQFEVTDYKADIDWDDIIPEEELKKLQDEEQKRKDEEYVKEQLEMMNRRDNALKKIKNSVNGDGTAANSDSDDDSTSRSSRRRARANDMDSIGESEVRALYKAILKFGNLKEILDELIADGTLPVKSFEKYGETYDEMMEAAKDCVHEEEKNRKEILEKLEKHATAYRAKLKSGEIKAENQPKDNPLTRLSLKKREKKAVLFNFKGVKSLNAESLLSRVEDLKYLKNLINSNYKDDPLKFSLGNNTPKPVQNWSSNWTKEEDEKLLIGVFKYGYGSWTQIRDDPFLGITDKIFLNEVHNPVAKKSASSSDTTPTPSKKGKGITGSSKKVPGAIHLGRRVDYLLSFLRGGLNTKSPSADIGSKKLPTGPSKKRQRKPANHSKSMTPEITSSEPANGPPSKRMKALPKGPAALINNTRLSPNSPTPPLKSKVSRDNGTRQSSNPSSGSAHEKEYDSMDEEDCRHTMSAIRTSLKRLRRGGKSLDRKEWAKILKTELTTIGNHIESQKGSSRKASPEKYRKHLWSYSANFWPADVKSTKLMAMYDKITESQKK

Chain of Protein translocase subunit SecA (Escherichia coli (strain K12)) (P10408 whole entry): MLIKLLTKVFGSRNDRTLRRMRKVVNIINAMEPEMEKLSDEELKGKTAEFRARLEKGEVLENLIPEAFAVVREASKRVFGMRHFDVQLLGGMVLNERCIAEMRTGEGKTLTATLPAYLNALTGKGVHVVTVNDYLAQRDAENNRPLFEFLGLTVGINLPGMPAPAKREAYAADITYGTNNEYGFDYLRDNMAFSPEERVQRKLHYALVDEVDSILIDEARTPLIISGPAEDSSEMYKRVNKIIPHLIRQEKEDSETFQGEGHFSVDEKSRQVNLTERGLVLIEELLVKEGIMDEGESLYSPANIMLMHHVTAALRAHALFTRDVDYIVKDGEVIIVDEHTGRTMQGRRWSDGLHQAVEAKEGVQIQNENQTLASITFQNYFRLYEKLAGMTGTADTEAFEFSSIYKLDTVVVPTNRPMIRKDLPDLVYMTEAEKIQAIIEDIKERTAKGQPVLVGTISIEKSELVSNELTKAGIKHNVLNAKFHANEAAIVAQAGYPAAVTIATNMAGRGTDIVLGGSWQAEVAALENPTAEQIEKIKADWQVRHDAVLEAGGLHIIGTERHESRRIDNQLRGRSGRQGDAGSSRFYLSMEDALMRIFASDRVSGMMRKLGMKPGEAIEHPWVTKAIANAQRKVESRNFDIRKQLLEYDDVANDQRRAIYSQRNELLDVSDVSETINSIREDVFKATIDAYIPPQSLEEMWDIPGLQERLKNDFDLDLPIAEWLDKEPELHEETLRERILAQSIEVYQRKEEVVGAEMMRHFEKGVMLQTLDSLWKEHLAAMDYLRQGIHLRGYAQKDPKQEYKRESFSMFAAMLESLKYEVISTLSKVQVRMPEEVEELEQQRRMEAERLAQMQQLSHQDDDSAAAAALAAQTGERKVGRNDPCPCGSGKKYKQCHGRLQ

Row | Compound | Percent Effect [1] | Percent Effect [2] | Percent Effect [3] | Percent Effect [4] | Percent Effect (Trypanosoma cruzi) | Percent Effect [5] | Percent Effect [6] | Percent Effect (Homo sapiens) | Percent Effect [7] | Percent Effect [8] | Percent Effect [9]
1 | Fc1ccc(-c2nnc(CN3CCOC(Cn4cncn4)C3)o2)cc1 (stereo not given) | -6.46% | 0% | 1.39% | -4.51% | -2.62% | 3.56% | -2.37% | 19.6% | 0.971% | -14.6% | -2.35%
2 | O=C(NCCc1ccccc1)C1CCC(Cn2cnnn2)CC1 (stereo not given) | -0.876% | -4% | 1.1% | 6.93% | -1.77% | -4.4% | 3.88% | -9.79% | 2.12% | 5.13% | 2.05%
3 | COc1cccc(S(=O)(=O)CCN2CCC3(CC2)OCCO3)c1 | -7.81% | 2.67% | -4.97% | 6.11% | 3.99% | 5.21% | 6.45% | 6.75% | 3.83% | 6.17% | -5.65%
4 | CCOCCC(=O)N1CCCN(Cc2csc(CC)n2)CC1 | -0.651% | 3.8% | 1.45% | 3.57% | -1.74% | 2.37% | 25.7% | 7.51% | 6.25% | 10.1% | -30.1%
5 | CN1CCN(C2CCN(CCOc3ccc(F)cc3)CC2)C1=O | -8.87% | 2.6% | 0.436% | -4% | -3.18% | -0.356% | 4.05% | 37.8% | 0% | 0% | -7.75%
6 | Cn1cc(CN2CC[C@H]3O[C@H](C(=O)NCc4ccco4)CC[C@H]32)cn1 | -0.286% | 5.33% | -3.22% | -1.09% | -7.14% | -53.2% | 6.67% | -2.52% | 1.04% | 12.5% | -5.84%
7 | Cc1nn(C)c(Cl)c1C1CCCN1C(=O)c1nccnc1N (stereo not given) | -2.73% | 16.2% | -10.8% | -6.66% | -3.3% | 0.802% | 12.4% | 1.8% | 7.39% | 18.5% | -6.71%
8 | OCC1CCCN1c1cc(NCc2ccc(Cl)s2)ncn1 (stereo not given) | 0.246% | 8.86% | -3.63% | -2.18% | -1.95% | -3.66% | 24% | 74.3% | 4.17% | 15.2% | -15.5%
9 | Cc1nc2c(c(N3CC=CC3)n1)CCN(Cc1ccoc1)CC2 | -7.04% | 5.2% | 2.16% | 4.88% | -1.87% | 1.38% | 9.65% | -16.9% | 3.23% | 8.64% | 1.68%
10 | Cc1cc(NC(=O)NCCc2cccs2)n(C)n1 | 0.534% | 4.17% | -1.97% | -7.64% | -8.65% | 4.42% | 23.3% | -9.88% | 0% | 5.13% | -0.833%
